Test results: PubChem BioAssay AID485364 (National Center for Advancing Translational Sciences (NCATS), 2010)
Screen size: about 360,000 compounds; about 11,000 (3.1%) were called active. About 4% were inconclusive and are not listed. This is one part of a sample in which actives are shown more often than they occur. Unmarked numbers belong to inactive results. Calls follow the shape of the dose curve; as a rule, active = well fitted inhibition curve with a large enough effect; inconclusive = small, poorly fitted or top-dose-only effect; inactive = no such curve, though single readings can be large or run the other way.

Molecular target: Schistosoma mansoni thioredoxin glutathione reductase (TGR) (UniProt Q962Y6)
Experiment: qHTS Assay for the Inhibitors of Schistosoma Mansoni Peroxiredoxins; also: nearly all actives have a fitted effect of over 60% in size
Conditions: purified TGR, DTNB reduction, TNB absorbance 405 nm; series mostly up to 114 µM; activity change, negative = inhibition: at the top concentration
Summary of the method: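 TGR 20 nM + NADPH 100 uM (dispensed conc.), cpd preinc 15 min RT; start with NADPH (500 uM addition) then DTNB (15 mM addition). Kinetic TNB absorbance, 405 nm filter. Four-parameter Hill fit across titration.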
% is scaled to controls: 0 for no effect and ±100 for the full control effect; potency is read from the fitted curve at half-maximal effect.

SMILES	activity change, negative = inhibition [%]	Potency
Cc1ccc(CNS(=O)(=O)c2ccc(C(=O)N(C)C)s2)cc1	8.48	
CN(C)N=Nc1ccc2nc[nH]c2c1		39.8 µM (active)
COc1ccc(S(=O)(=O)NC(CC(=O)NCc2ccccc2OC)c2ccco2)cc1 (stereo not given)	-21.5	
COc1ccccc1C(=O)Nn1cnnc1	-0.277	
O=C(NCc1ccncc1)C(=O)NCc1ccco1	-12.9	
COc1ccc(-c2csc3ncnc(N4CCN(S(=O)(=O)c5ccccc5C#N)CC4)c23)cc1	-8.78	
CC(C)(C)n1cnnc1Sc1ccc([N+](=O)[O-])cn1	-25.2	
CCOC(=O)C1CCCN(C(=O)c2cncc(Br)c2)C1 (stereo not given)	-2.66	
CCOC(=O)c1c(S(=O)(=O)NCC(=O)Nc2ccc(Cl)c(C(F)(F)F)c2)c(C)n(C)c1C	-8.26	
C[C@@H]1NC(=O)c2cc([N+](=O)[O-])cc(F)c2NCCC[C@@H](C(N)=O)NC(=O)[C@H](CC(N)=O)NC1=O	-21.9	
CCOC(=O)CSc1nc(C)c(Oc2ccc(Cl)cc2Cl)c(=O)[nH]1	0.0744	
Cc1ccc(N2C(=O)C3C4C=CC(CC4)C3C2=O)cc1Cl (stereo not given)		25.1 µM (active)
CCc1ccccc1NC(=O)c1ccc(F)c(S(=O)(=O)NC2CCCCCC2)c1	46.2	
COC(=O)c1ccc(-c2noc(CN(Cc3ccccn3)CC3CCCO3)n2)cc1 (stereo not given)	7.28	
COc1ccc(-c2nc3ccccc3c(=O)n2CCc2ccc(O)cc2)cc1	-3.44	
O=C(CSc1cn(CC(=O)N2CCOCC2)c2ccccc12)Nc1ccccc1	11.4	
COc1ccc(Cc2nc3ccc(C(=O)NCc4ccccc4Cl)cc3o2)cc1	5.89	
COCCN(Cc1ccco1)C(=O)Cn1ncc2c([nH]c3ccccc32)c1=O	-24.7	
Cc1ccc(Cl)cc1N1CCN(C(=O)c2cnc3c(-c4ccc(F)cc4)c(C)nn3c2C)CC1	-1.63	
Cn1c(=O)[nH]c(=O)c2c1nc(NCCc1ccccc1)n2Cc1ccc(F)cc1	1.08	
Cc1ccc(S(=O)(=O)N(CC(=O)Nc2ccc(Cl)cc2Cl)c2ccccc2C)cc1	3.93	
O=C(CCS(=O)(=O)c1ccccc1)Nc1nc2c(s1)CCCC2		50.1 µM (active)
Cc1ccccc1NC(=O)Cn1c(=O)n(CCc2ccccc2)c(=O)c2ccccc21	8.99	
COc1cccc2sc(N(CCCN(C)C)C(=O)CCS(=O)(=O)c3ccccc3)nc12		2 µM (active)
CCC(=O)Nc1c(C(=O)N2CCN(c3ccc(F)cc3)CC2)oc2ccccc12	-2.54	

SMILES	activity change, negative = inhibition [%]	Potency
Cc1ccc(F)cc1S(=O)(=O)N1CCC(c2nc3ccccc3s2)CC1	-1.44	
CCOc1ccccc1NS(=O)(=O)c1c[nH]c(C(=O)OC)c1	0.0214	
COC(=O)c1cccc(N(C(=O)c2ccco2)C(C(=O)NC2CCCC2)c2ccco2)c1 (stereo not given)		44.7 µM (active)
COc1ccc(-c2nc(SCC(=O)N3CCCC3)n[nH]2)cc1	8.14	
Cc1ccc(NC(=O)Nc2sc3nc4n(c(=O)c3c2C)CCC(C)CC4)c(Cl)c1 (stereo not given)	4.36	
C/C(=N/NC(=O)CC(=O)N/N=C(\C)c1ccc([N+](=O)[O-])cc1)c1ccc([N+](=O)[O-])cc1	4.47	
COC(=O)C1=C(C)NC(=O)/C1=C/c1ccc(CNS(=O)(=O)c2ccc(C)cc2)o1		22.4 µM (active)
Cc1nnc(NC(=O)/C=C/c2ccco2)s1		22.4 µM (active)
Cc1ccccc1CNC(=O)CCCn1nc(C)c2sc3ccccc3c2c1=O	22	
CNC(=O)C1CCN(S(=O)(=O)c2c(C)noc2/C=C/c2cccc(C)c2)CC1	-13.8	
COc1ccc(C(=O)NCc2nnc(SCCOc3ccccc3)n2C)cc1	12.1	
CCc1cccc(NC(=O)c2cnc(N3CCOCC3)c3ccccc23)c1	-4.16	
CC(C)OCCCNC(=O)c1ccc(C2SCC(=O)N2Cc2ccco2)cc1 (stereo not given)		25.1 µM (active)
C=CCC1(CC=C)CCCN1C(=O)CC1C(=O)NCCN1Cc1ccccc1OC (stereo not given)	5.08	
CCN1C(=O)c2ccccc2Sc2ccc(NC(=O)Cc3ccc(OC)cc3)cc21	5.68	
COc1ccc(CCNC(=O)c2c3c(nc4ccccc24)C(=O)N(C2CCCCC2)C3)cc1OC	2.49	
Cc1ccc(CNC(=O)C(=O)c2cn(CC(=O)N3CCCC3)c3ccccc23)cc1	-1.65	
CCOc1ccc(NC(=O)CN(Cc2ccccc2)S(=O)(=O)c2ccc(Cl)cc2)cc1	-0.203	
CC(=O)N1c2ccccc2CC1C(=O)N1CCN(c2ccc(F)cc2)CC1 (stereo not given)	1.54	
C=CCN(CC=C)CCOc1ccccc1[N+](=O)[O-]	-4.88	
O=S(=O)(Nc1ncccn1)c1ccc(NS(=O)(=O)c2cccc(Cl)c2Cl)cc1	1.1	
Cc1cc2c(cc3c(SCc4nc(-c5ccccc5)oc4C)nnc(C)n32)o1	1.33	
O=C1N=c2ccccc2=C/C1=C\c1c(O)[nH]c(=S)[nH]c1=O		10 µM (active)
C#CCOCCOCCOCCNc1nc(N2CCN(C(=O)C(Cc3ccc(O)cc3)n3cc(C(N)CC(C)C)nn3)CC2)nc(N2CCN(C(=O)C(Cc3ccc(O)cc3)n3cc(C(N)C(C)CC)nn3)CC2)n1 (stereo not given)	-6.96	
Cc1ccccc1OCCSc1nc2ccc(NC(=O)c3ccco3)cc2s1	4.23	
